Screens: PubChem, several laboratories
Shown are actives, neighbours in structure and some others; about 5.4% of the full set was active somewhere.
rCAG binder: binders of r(CAG) RNA repeats, primary screen, biochemical, fluorescence | r(CAG) RNA repeat, TO-PRO-1 dye displacement fluorescence | inhibition, % at 3 µM | AID 651821, 2012 | 370,000 compounds, 1.3% hits;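 active = inhibition above the plate cutoff, the mean of all test compounds on that plate plus 3 SD, cut at about 35% in these data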;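 also: 0% = DMSO alone and 100% = 100 µM mitoxantrone as full dye displacement; higher means more dye released from RNA so lower well fluorescence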
PHOSPHO1 block: PubChem AID 1565. recombinant PHOSPHO1, absorbance phosphatase assay. 290,000 compounds, 1.1% hits. inhibition, % at 13.3 µM. Phosphoethanolamine/phosphocholine phosphatase (Homo sapiens), Q8TCT1; in the data active = inhibition above about 60%
ALR H2O2 inh: inhibitors of human ALR sulfhydryl oxidase, primary screen, biochemical, H2O2 detection, HRP-luminol luminescence, single point; FAD-linked sulfhydryl oxidase ALR (Homo sapiens), P55789; purified ALR, DTT oxidation; inhibition, % (test concentration not listed); 290,000 compounds, 3.8% hits;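 active = mean replicate inhibition above about 79%, with every replicate also reaching it, limit read from the data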
aDG glyco act: activators of alpha-DG glycosylation, primary screen, uHTS, Pro5-aDG cells, AlphaScreen; alpha-DG glycosylation AlphaScreen (IIH6); 0% Pro5, 100% B10-LARGE cell signal; activation, % at 10 µM; 360,000 compounds, 0.22% hits; AID 624168, 2012;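 active = activation of at least 8% versus controls, or a plate z-score of at least 8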;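 also: Pro5 are CHO cells carrying HIG-tagged alpha-DG that lacks glycosylation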
APOBEC3A inh: APOBEC3A ssDNA deaminase inhibitors, primary screen, selectivity assay for APOBEC3G inhibitor project, biochemical, FAM/TAMRA oligo cleavage fluorescence; DNA dC->dU-editing enzyme APOBEC-3A (Homo sapiens), P31941; recombinant A3A, FAM/TAMRA ssDNA deamination fluorescence; inhibition, % at 20 µM; 330,000 compounds, 0.41% hits;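 active = at least 40% inhibition at 20 µM here, with at most 30% in a related deaminase screen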;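 also: plate controls were A3A with DMSO for no effect and wells lacking A3A enzyme for full effect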
Target sequence (P31941 whole entry, looked up): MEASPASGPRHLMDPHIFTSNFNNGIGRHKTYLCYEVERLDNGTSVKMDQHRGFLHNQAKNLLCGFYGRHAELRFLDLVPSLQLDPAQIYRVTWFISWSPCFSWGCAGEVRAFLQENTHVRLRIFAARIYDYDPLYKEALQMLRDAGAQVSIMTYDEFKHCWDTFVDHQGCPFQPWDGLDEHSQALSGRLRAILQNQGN
APOBEC3G inh: APOBEC3G DNA deaminase inhibitors, primary screen, biochemical, fluorescence, single-stranded DNA substrate, uHTS | DNA dC->dU-editing enzyme APOBEC-3G (Homo sapiens), Q9HC16 | recombinant A3G, ssDNA deamination FAM/TAMRA fluorescence | inhibition, % at 20 µM | 330,000 compounds, 0.28% hits;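 active = inhibition of at least 40% at 20 µM, with no more than 30% in the related APOBEC3A deaminase screen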;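 also: plate controls were DMSO wells with A3G for no effect and wells lacking A3G enzyme for full effect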
Target sequence (Q9HC16 whole entry, looked up): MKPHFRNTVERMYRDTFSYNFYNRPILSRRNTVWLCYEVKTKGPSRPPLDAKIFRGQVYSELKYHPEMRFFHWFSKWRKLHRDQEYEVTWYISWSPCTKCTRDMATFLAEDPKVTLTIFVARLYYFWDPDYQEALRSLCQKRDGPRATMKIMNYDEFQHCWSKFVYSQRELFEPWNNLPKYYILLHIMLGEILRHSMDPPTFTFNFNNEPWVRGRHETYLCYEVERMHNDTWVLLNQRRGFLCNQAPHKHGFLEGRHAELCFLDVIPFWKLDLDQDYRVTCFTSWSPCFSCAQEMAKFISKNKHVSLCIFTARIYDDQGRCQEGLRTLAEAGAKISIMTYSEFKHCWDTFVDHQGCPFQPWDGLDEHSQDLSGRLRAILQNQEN
Active calls of the source: *.

How did COc1ccc([N+](=O)[O-])cc1NC(=S)NC(C)=O do in these assays?
rCAG binder: -0.4; PHOSPHO1 block: 12.7; ALR H2O2 inh: -2.5; aDG glyco act: 0.8; APOBEC3A inh: -1.7; APOBEC3G inh: -11.1

How did Cc1ccccc1NC(=O)CSc1ccc(-c2ccco2)nn1 do in these assays?
rCAG binder: 1.5; PHOSPHO1 block: -6.0; ALR H2O2 inh: -30.3; aDG glyco act: 0.3; APOBEC3A inh: 0.8; APOBEC3G inh: 2.1

Results for Cc1nnc(Sc2nc3ccccc3o2)c2ccccc12 ?
rCAG binder: 0.7; PHOSPHO1 block: -8.3; ALR H2O2 inh: 97.5*; aDG glyco act: 0.4; APOBEC3A inh: 0.9; APOBEC3G inh: -2.9

How did CN(C)c1ccc(NC(=O)C[n+]2ccccc2)cc1 do in these assays?
rCAG binder: 4.4; PHOSPHO1 block: 35.1; ALR H2O2 inh: 98.8*; aDG glyco act: -0.2; APOBEC3A inh: -5.3; APOBEC3G inh: -7.4

How did O=c1c2ccccc2cnn1Cc1n[nH]c(=S)n1C1CC2CCC1C2 (configuration not stated) do in these assays?
rCAG binder: -1.2; PHOSPHO1 block: -84.2; ALR H2O2 inh: 85.8*; aDG glyco act: 0.2; APOBEC3A inh: -3.3; APOBEC3G inh: 39.8

Results for COC(=O)CSc1nnc(-c2cc(-c3ccccc3)n[nH]2)n1N ?
rCAG binder: 1.6

How did CC(=O)c1ccc2c(c1)C1C=CCC1C(c1ccc(S(=O)(=O)N3CCOCC3)cc1)N2 (configuration not stated) do in these assays?
rCAG binder: 31.0; PHOSPHO1 block: -11.9; ALR H2O2 inh: -14.0; aDG glyco act: 0.7

Results for COc1cccc(C(=O)NCC2CCN(C(=O)C(=O)c3cc4ccccc4o3)CC2)c1 ?
rCAG binder: 4.6

How did CCOc1ccc(/C=N/NC(=O)NC23CC4CC(CC(C4)C2)C3)cc1O do in these assays?
rCAG binder: 1.8; PHOSPHO1 block: 11.1; ALR H2O2 inh: 99.1*; aDG glyco act: 0.2; APOBEC3A inh: -3.2; APOBEC3G inh: -9.3

How did Nc1ccc2nc(CCCO)[nH]c2c1 do in these assays?
rCAG binder: -3.5; PHOSPHO1 block: 18.8; ALR H2O2 inh: 99.1*; aDG glyco act: -0.2; APOBEC3A inh: 2.1; APOBEC3G inh: -0.7

How did CCOCCc1nn2c(=O)cc(CSCC(=O)Nc3ccc(OC)cc3)nc2s1 do in these assays?
rCAG binder: 2.2; PHOSPHO1 block: 18.3; ALR H2O2 inh: -3.4; aDG glyco act: 0.0; APOBEC3A inh: -4.1; APOBEC3G inh: 0.0

How did CCOC(=O)[C@]12CCC=C1N(Cc1ccccc1)C(=O)[C@H](CC(=O)NCc1ccccc1)C2 do in these assays?
rCAG binder: 0.0; aDG glyco act: -0.1

How did Cc1cccc(NC(=O)c2cc(NC(=O)C3CCCCC3C(=O)O)ccc2N2CCCCC2)c1 (configuration not stated) do in these assays?
rCAG binder: 30.7; PHOSPHO1 block: -4.4; aDG glyco act: -0.1; APOBEC3A inh: -1.6; APOBEC3G inh: -2.9

How did COc1ccc(CNC(=S)N/N=C/c2ccc(O)c(OC)c2)cc1 do in these assays?
rCAG binder: 8.0; PHOSPHO1 block: -11.7; ALR H2O2 inh: 86.7*; aDG glyco act: 0.0; APOBEC3A inh: -6.0; APOBEC3G inh: -5.5

How did CC1(c2nnnn2-c2ccc3ccccc3c2)CSCC(=O)N1C1CC1 (configuration not stated) do in these assays?
rCAG binder: 2.0

What do the screens show for `CC(C)N1CCCCC(NC(=O)c2cccs2)C1=O` (configuration not stated)?
rCAG binder: 1.6

What do the screens show for `Cc1ccc(C)c(NC(=O)CSc2nc3ccc(N4C(=O)c5ccccc5C4=O)cc3s2)c1`?
rCAG binder: 11.8; PHOSPHO1 block: 7.4; ALR H2O2 inh: 86.0*; aDG glyco act: 0.0; APOBEC3A inh: 16.6; APOBEC3G inh: -4.5

How did COC(=O)C1=C(C)N(Cc2cccc(C(F)(F)F)c2)C(=NCc2cc(OC)c(OC)c(OC)c2)NC1CCc1ccccc1 (configuration not stated) do in these assays?
rCAG binder: 9.1

What do the screens show for `CCOc1ccc(NC(=O)c2cc(SC)ccc2Cl)cc1`?
rCAG binder: -1.5; PHOSPHO1 block: 0.7; ALR H2O2 inh: -14.3; aDG glyco act: 1.1; APOBEC3A inh: 1.5; APOBEC3G inh: -8.6

What do the screens show for `Cc1ccc(C(=O)Nc2nc3nc(-c4ccccc4)cc(=O)n3[nH]2)cc1`?
rCAG binder: 17.1; PHOSPHO1 block: 3.2; ALR H2O2 inh: 91.7*; aDG glyco act: -0.1; APOBEC3A inh: 1.1; APOBEC3G inh: -2.0

Results for O=C1CC(Sc2nnc(-c3ccccc3O)o2)C(=O)N1c1ccccc1 (configuration not stated) ?
rCAG binder: 1.4; PHOSPHO1 block: 95.3*; ALR H2O2 inh: 67.4; aDG glyco act: -0.4; APOBEC3A inh: -3.2; APOBEC3G inh: -2.1

How did CCn1c(C)c(C(C)=O)c(N2CCN(c3ccccc3)CC2)nc1=S do in these assays?
rCAG binder: -14.2; PHOSPHO1 block: 30.5; ALR H2O2 inh: 96.7*; aDG glyco act: -0.5; APOBEC3A inh: -0.3; APOBEC3G inh: -5.6

Results for Cc1cccnc1NCc1ccc(O)c2ncccc12 ?
rCAG binder: 2.8; PHOSPHO1 block: 77.7*; ALR H2O2 inh: 1.8; aDG glyco act: 2.9; APOBEC3A inh: 0.6; APOBEC3G inh: -9.9

What do the screens show for `CN1CCN(C/C(=C2/N=C(c3ccccc3)OC2=O)N(C)C)CC1`?
rCAG binder: -2.3; PHOSPHO1 block: -7.7; ALR H2O2 inh: 97.8*; aDG glyco act: 0.0; APOBEC3A inh: 1.8; APOBEC3G inh: -1.8

What do the screens show for `O=C(O)Cc1sc(N/N=C\c2ccccc2)nc1-c1ccccc1`?
rCAG binder: 44.1*; PHOSPHO1 block: 6.3; ALR H2O2 inh: 18.4; aDG glyco act: -0.5; APOBEC3A inh: -1.7; APOBEC3G inh: 4.2

How did CSc1nc2sc3c(c2c(=O)n1C)CCC3 do in these assays?
rCAG binder: 5.0; ALR H2O2 inh: -6.1; aDG glyco act: 0.0; APOBEC3A inh: -1.3; APOBEC3G inh: -2.4

Results for CCN(CC)S(=O)(=O)c1cc(NC(=O)CSc2nc3c(cc2C#N)C(=O)CC(C)(C)C3)ccc1C ?
rCAG binder: 1.0; PHOSPHO1 block: -5.7; ALR H2O2 inh: 98.7*; aDG glyco act: 1.1; APOBEC3A inh: -2.9; APOBEC3G inh: -7.5

How did C=CCN1C(=O)[C@@H](CC(=O)N2CCN(C(=O)C3CC3)CC2)[C@]2(C(=O)OCC)CCCCC/C=C/12 do in these assays?
rCAG binder: 3.9

Results for Cn1c(-c2ccc3c(c2)OCO3)cnc1NCc1cccc(O)c1 ?
rCAG binder: -1.2; PHOSPHO1 block: 42.9; ALR H2O2 inh: 87.8*; aDG glyco act: 0.4; APOBEC3A inh: -2.4; APOBEC3G inh: -4.3
